Assay [1] has as its target Aldehyde dehydrogenase, mitochondrial (Homo sapiens) (UniProt P05091). Description: qHTS for Inhibitors of the Aldehyde Dehydrogenase Family (ALDH2) Primary screen (AID 2061308). Also: nearly all actives have a fitted effect of over 55% in size. For orientation: Quantitative high-throughput screening tests each substance at several concentrations.
For assay [2], the target named is Retinaldehyde dehydrogenase 3 (Homo sapiens) (UniProt P47895). The assay is described as follows: qHTS for Inhibitors of the Aldehyde Dehydrogenase Family (ALDH1A3) Primary screen (AID 2061315).

The structures appear in SMILES notation. Results filed as inconclusive are left out. A call without a number means that no potency is given here. The source made the active and inactive calls. Calls follow the shape of the dose curve; as a rule, active = well fitted curve in the direction sought with a large enough effect; inconclusive = small, poorly fitted or top-dose-only effect, or another doubt; inactive = no such curve, though single readings can be large; an effect the other way counts as inactive or inconclusive.

As to `CC1=C(C(=O)c2ccccc2)C(c2ccccc2Cl)N=C(Nc2nc3ccccc3o2)N1` (stereo unspecified), the Potency result in assay [1] and in assay [2] was “inactive” throughout.

With `COc1ccc(-n2ncc3c2CCCC3NC(=O)c2ccc3ncccc3c2)cc1` (stereo unspecified), the Potency result in assay [1] and in assay [2] was “inactive” in each case.

With `CC(C)c1ccccc1SC1=NS(=O)(=O)c2ccccc21`, the Potency result in assay [1] and in assay [2] was “inactive” in each case.

As for `Cc1cc2c(s1)c1cnn(Cc3c(F)ccc(F)c3F)c(=O)c1n2C`, the Potency entry in assay [1] and in assay [2] was “inactive” in each case.

With `O=C(Nc1ccc(-c2nc3ccccc3[nH]2)cc1)Nc1ccc2occc2c1`, the Potency entry in assay [1] and in assay [2] was “inactive” throughout.

As for `CC(=O)Nc1sc2c(c1-c1cccs1)CCNC2`, the Potency entry in assay [1] and in assay [2] was “inactive” in each case.

As for `O=C(Nc1ccc2sccc2c1)Nc1nnc(-c2ccncc2)s1`, the Potency result in assay [1] and in assay [2] was “inactive” throughout.

`Cn1c2cc(B(O)O)sc2c2cnn(Cc3ccc(F)cc3F)c(=O)c21`: the Potency result in assay [1] and in assay [2] was “inactive” throughout.

Turning to `O=C(Cn1cc(CNC(=O)c2ccccc2)nn1)Nc1cc(C(F)(F)F)ccc1Cl`, the Potency result in assay [1] and in assay [2] was “inactive” in each case.

As to `O=C(Nc1ccc2ccccc2c1)Nc1nnc(-c2ccc(O)cc2)s1`, the Potency result in assay [1] and in assay [2] was “inactive” each time.

For `O=C(Nc1ccc(S(=O)(=O)Nc2nccs2)cc1)c1ccc2ccccc2c1`, the Potency entry in assay [1] and in assay [2] was “inactive” each time.

As to `O=C(Cc1nnc(-c2cc3ccccc3[nH]2)s1)Nc1cc(C(F)(F)F)ccc1Cl`, the Potency result in assay [1] and in assay [2] was “inactive” each time.

`Cc1cc2c(s1)c1cnn(Cc3ccc(C(C)(C)C)cc3)c(=O)c1n2C`: the Potency result in assay [1] and in assay [2] was “inactive” throughout.

Consider `O=C(NCc1nnc(-c2cc3ccccc3[nH]2)o1)c1ccccc1`, for which the Potency result in assay [1] and in assay [2] was “inactive” in each case.

With `C[C@@]12CC[C@@H]3[C@@](CC[C@H]4[C@@]3(C)CCC[C@@]4(C)C(=O)O)(CC1=O)C2`, the Potency result in assay [1] and in assay [2] was “inactive” each time.

Regarding `COc1ccc([C@H]2[C@H](c3ccccc3)C(=O)N2Cc2ccccc2)cc1COc1ccc(NC(C)=O)cc1`, the Potency result in assay [1] and in assay [2] was “inactive” in each case.

In the case of `Cn1nnnc1Sc1ncnc2scc(-c3cc4ccccc4o3)c12`, the Potency entry in assay [1] and in assay [2] was “inactive” throughout.

For `Cc1cc(C)nc(NC(=S)N2CCN(c3cc(C(F)(F)F)nc4ccccc34)CC2)c1`, the Potency result in assay [1] and in assay [2] was “inactive” throughout.

On to `Cc1cc(N[S+](=O)([O-])c2cc3c(cc2Cl)CCC(=O)N3)ccc1Cl`, for which the Potency result in assay [1] and in assay [2] was “inactive” each time.

For `Cc1ccc(S(=O)(=O)Nc2cnccc2C(=O)Nc2nc(-c3ccc(F)cc3)cs2)cc1`, the Potency entry in assay [1] and in assay [2] was “inactive” in each case.

Consider `Cc1ccc(OCCn2c(CCNC(=O)c3ccc(Br)cc3)nc3ccccc32)cc1`, for which the Potency entry in assay [1] and in assay [2] was “inactive” each time.

`CC(=O)OC1CC2C3(C)CCC(OC(=O)CC(=O)O)C(C)(C)C3CCC2(C)C2(C)CCC(C3(C)CCC(=O)O3)C12` (stereo unspecified): the Potency entry in assay [1] and in assay [2] was “inactive” throughout.

`Cc1cccc(CNc2ncnc3ccc(-c4ccc5c(c4)OCCO5)cc23)c1`: the Potency entry in assay [1] and in assay [2] was “inactive” throughout.

For `CC(C)(C)OC(=O)NCCOCCOCCOc1ccc(-c2no[n+]([O-])c2C#N)cc1`, the Potency entry in assay [1] and in assay [2] was “inactive” throughout.

For `CCN(CC)CCCC(C)n1c(-c2ccccc2)nc2c(NCCOC)nc(C)nc21` (stereo unspecified), the Potency entry in assay [1] and in assay [2] was “inactive” in each case.

For `O=C(Nc1ncc(Cc2ccc(C(F)(F)F)cc2)s1)c1ccco1`, the Potency result in assay [1] and in assay [2] was “inactive” in each case.

With `CC1CCC2(C(=O)OC3OC(COC4OC(CO)C(O)C(O)C4O)C(O)C(O)C3O)CCC3(C)C(=CCC4C5(C)CCC(O)C(C)(C(=O)O)C5CCC43C)C2C1(C)O` (stereo unspecified), the Potency result in assay [1] and in assay [2] was “inactive” throughout.

Consider `Nc1nc(Nc2cc(F)cc(F)c2)nc(NC2CCCC2)n1`, for which the Potency result in assay [1] and in assay [2] was “inactive” in each case.

As to `Cc1ccc(S(=O)(=O)Nc2cccnc2C(=O)Nc2nc(-c3ccccc3)cs2)cc1`, the Potency result in assay [1] and in assay [2] was “inactive” in each case.

`Cc1ccccc1C(=O)n1ccc2cc(-c3nc(NC(=O)Cc4ccc5c(c4)OCO5)sc3C)ccc21`: the Potency entry in assay [1] and in assay [2] was “inactive” each time.

Regarding `O=C(O)c1ccc(-c2ccc3ncnc(NCCc4cnc[nH]4)c3c2)o1`, the Potency result in assay [1] and in assay [2] was “inactive” throughout.

As for `O=c1c2ccccc2nc2sc(Nc3cccc(-c4ccncc4)c3)nn12`, the Potency result in assay [1] and in assay [2] was “inactive” in each case.

Turning to `Cc1ccc(Cl)cc1NC(=O)c1nc[nH]c1C(=O)Nc1nc2ccccc2[nH]1`, the Potency result in assay [1] and in assay [2] was “inactive” throughout.

As for `COc1ccc(C2Nc3ccccc3C(=O)N2Cc2ccco2)cc1COc1c(C)cccc1C` (stereo unspecified), the Potency entry in assay [1] and in assay [2] was “inactive” each time.

In the case of `NC(=O)C1CCN(c2nc(-c3ccc(Br)cc3)cs2)CC1`, the Potency entry in assay [1] and in assay [2] was “inactive” in each case.

As for `O=C(Cn1nc(-c2ccccc2)ccc1=O)NCCc1ccccc1`, the Potency result in assay [1] and in assay [2] was “inactive” throughout.

For `O=C(Nc1ccc(Cl)c(Cl)c1)Nc1nnc(Br)s1`, the Potency result in assay [1] and in assay [2] was “inactive” each time.

On to `COc1cc(NC(=O)c2cnn3c(C)cc(C)nc23)cc(OC)c1OC`, for which the Potency result in assay [1] and in assay [2] was “inactive” throughout.

With `CCN(CC)CCCC(C)n1c(-c2ccccc2)nc2c(NCCO)nc(C)nc21` (stereo unspecified), the Potency entry in assay [1] and in assay [2] was “inactive” in each case.

In the case of `O=C1CCCc2cc(S(=O)(=O)Nc3cnccc3C(=O)Nc3nc(-c4ccccc4)cs3)ccc2N1`, the Potency result in assay [1] and in assay [2] was “inactive” throughout.

In the case of `CCOc1ccc(CCNC(=O)c2cc3sccc3n2CCN2CCOCC2)cc1OCC`, the Potency result in assay [1] and in assay [2] was “inactive” in each case.

For the compound `COc1cc(O)c(C(CC(=O)N2CCCCC2)c2ccc(C)cc2)c(OC)c1` (stereo unspecified), the Potency entry in assay [1] and in assay [2] was “inactive” in each case.

On to `Cc1cc(C)nc(NC(=S)N2CCN(c3ncccc3C#N)CC2)c1`, for which the Potency result in assay [1] and in assay [2] was “inactive” throughout.
